Data published in the OligoGym collection.

biological target: GHDC; assay: pooled miR-30 sensor sort-seq; sequence = guide strand; conditions: shRNA
Further: reference of the scale not given here.

Sequence	sensor-assay potency score (higher = more potent)
TAGCTCTTCACCATCAGTCTCC	0.0115
TCCAGCCTGCAGATGAACCTGA	-0.985
TTTTCCTCTGACAGATTCCTCA	-0.542
TTGTAGGCACCAACCACTCGCA	-0.926
TGCTGCTCTCCACACAGCCATG	-2.06
CTGCTCTCCACTGTCTTCCTGC	-1.58
AGAAGTTCGACAGCCGTCCCAG	-0.973
TTATGTCTGTGCTCCTTCTGAG	-0.0646
TTCCTCTGACAGATTCCTCAGC	-0.103
ATTGTAGGCACCAACCACTCGC	0.0645
TCAGAGAACAGGTCTTCACCAA	0.187
TCCACTGTCTTCCTGCTGGGTC	-1.07

biological target: GHRL; assay: as above; conditions: shRNA

Sequence	sensor-assay potency score (higher = more potent)
TCTCTGCTGGACTCTCTGGTGT	-0.98
TTCTGCTTGACCTCCATCTTCC	-0.0657
TGCTTGACCTCCATCTTCCGGG	-0.583
TCTTCGACTCCTTTCTCTGCTG	-0.622
TGAGCTTGTACAACAGTCGTGG	0.776
TGTCCTGAAGAAACTTCCCCAG	-1.03
TTGACCTCCATCTTCCGGGCGG	-0.454
TTGATTCCAACATCAAAGGGGG	0.299
TAGAGCTCGGGGCTGCAGCTTG	-0.899
TTTCTCTGCTGGACTCTCTGGT	0.0983
TACTGAACCCCTGACAGCTTGA	-0.592
TTCTCTGCTGGACTCTCTGGTG	-0.904
